In PubChem BioAssay AID588330 (National Center for Advancing Translational Sciences (NCATS), 2011):
Inconclusive results are not listed. Calls of active or inactive are those of the source. The call rests on the fitted dose curve; in most records, active means well fitted inhibition curve with a large enough effect; inconclusive means small, poorly fitted or top-dose-only effect; inactive means flat fitted curve, though single readings scatter.

Test system: 6-phosphofructokinase (Trypanosoma brucei)
Assay: Confirmatory Assay to Find Inhibitors of T. brucei phosphofructokinase: High ATP
Details: T. brucei PFK, Kinase-Glo luminescence; series mostly up to 57.5 µM
Text: Various species of the protozoan family Trypanosomatidae are responsible for a range of serious human diseases in tropical and subtropical areas of the world. […] Many of the disorders caused by trypanosomatids are fatal if left untreated, but most currently used drugs are inefficient and toxic. […] Oxidative metabolism involving the mitochondrial tricarboxylic acid cycle and oxidative phosphorylation are repressed in these parasites, and recent RNA interference (RNAi) experiments have shown that even partial depletion of certain individual glycolytic enzymes can lead to the death of cultured parasites. One such glycolytic enzyme, phosphofructokinase (PFK), catalyzes the formation of fructose-1,6-bisphosphate (F1,6BP) and ADP from fructose-6-phosphate (F6P) and ATP, and in many metabolic circumstances makes an important contribution to the control of flux through the glycolytic pathway. As a specific glycolytic target, PFK is particularly attractive as it catalyzes the first irreversible step in glycolysis, and structural and kinetic studies have shown very substantial and essential differences from corresponding host enzymes, allowing for the discovery of parasite-selective inhibitors. A luminescent secondary assay was also performed that used luciferase-based nucleotide detection ([…]) similar to the qHTS, but that alternatively used saturating concentrations (10x Km concentrations) of ATP or F6P to determine if inhibitor potencies were shifted due to particular substrate competition. […] NIH Molecular Libraries Probe Production Network [MLPCN] NIH Chemical Genomics Center [NCGC] Grant: 1 R03 MH092153-01 PI Name: Malcolm Walkinshaw, University of Edinburgh
Substrate buffer was dispensed into white, solid 1536-well plates at 3 uL/well in 0.1M triethanolamine (TEA) buffer, pH 8.0, containing final concentrations of 5 mM MgCl2 and 0.01% Tween20. Standard substrate buffer contained 0.5mM fructose-6-phosphate (F6P) and 0.1mM ATP, high ATP substrate buffer contained 0.5mM fructose-6-phosphate (F6P) and 1mM ATP, high F6P substrate buffer contained 5mM fructose-6-phosphate (F6P) and 0.1mM ATP, and high ATP/F6P buffer contained 5mM fructose-6-phosphate (F6P) and 1mM ATP. Then, 23nl of compounds or DMSO were delivered to each well using a pin tool. One uL of T. brucei PFK (0.1M TEA, 0.01% Tween20, 0.1% bovine serum albumin (BSA) and 1.25nM PFK, final concentrations) was then dispensed, and plates were incubated at room temperature for 45 min. The luminescent detection reagent, Kinase-Glo Plus (Promega), was then added at 2ul/well and incubated for ten minutes at room temperature. The plates were measured on a ViewLux plate reader for luminescent signal using a clear filter with a one second exposure. The %Activity was determined from the corrected luminescence values. 1x (1.25nM) and 0x PFK enzyme controls (untreated) were included to normalize %Activity of identified inhibitors; 0x enzyme values corresponded to 100%Activity (full inhibition), while 1x PFK enzyme values were used to normalize 0% Activity (no inhibition).

Compound	Potency
Cc1cc(N(C)S(=O)(=O)c2ccc(NC(=O)Cc3ccc(Cl)c(Cl)c3)cc2)no1	3.26 µM (active)
O=C(Cc1ccc(Cl)c(Cl)c1)Nc1ccc(S(=O)(=O)Nc2cncnc2)cc1	1.3 µM (active)
Cc1cc(NS(=O)(=O)c2ccc(NC(=O)Cc3ccc(Cl)cc3)cc2)no1	2.91 µM (active)
O=C(Cc1ccc(Cl)c(Cl)c1)Nc1ccc(S(=O)(=O)Nc2ccccc2)cc1	13 µM (active)
O=C(Cc1ccc(Cl)c(Cl)c1)Nc1ccc(S(=O)(=O)Nc2ccn[nH]2)cc1	0.73 µM (active)
Cc1cc(NS(=O)(=O)c2ccc(NC(=O)Cc3cccc(Cl)c3)cc2)no1	6.51 µM (active)
Cc1cc(NS(=O)(=O)c2ccc(NC(=O)Cc3ccc4ccccc4c3)cc2)no1	5.8 µM (active)
CCOC(=O)c1cccc(NS(=O)(=O)c2ccc(NC(=O)Cc3ccc(Cl)c(Cl)c3)cc2)c1	inactive
Cc1cc(NS(=O)(=O)c2ccc(C(=O)NCc3ccc(Cl)c(Cl)c3)cc2)no1	4.61 µM (active)
Cc1cc(NC(=O)c2csc(NC(=O)Cc3ccc(Cl)c(Cl)c3)n2)no1	inactive
O=C(Cc1ccc(Cl)c(Cl)c1)Nc1ccc(S(=O)(=O)Nc2cccc(C(=O)O)c2)cc1	1.03 µM (active)
Cc1cc(NS(=O)(=O)c2ccc(NC(=O)Cc3ccc(Cl)c(Cl)c3)cc2)n(C)n1	1.83 µM (active)
Cc1cc(NS(=O)(=O)c2ccc(NC(=O)CCc3ccc(Cl)c(Cl)c3)cc2)no1	16.3 µM (active)
O=C(Cc1ccc(Cl)c(Cl)c1)Nc1ccc(S(=O)(=O)Nc2ccc(C(=O)O)cc2)cc1	0.919 µM (active)
O=C(Cc1ccc(Cl)c(Cl)c1)Nc1ccc(S(=O)(=O)Nc2cccc(O)c2)cc1	2.91 µM (active)
Cc1cc(NS(=O)(=O)c2ccc(NC(=O)Cc3ccc(Cl)c(Cl)c3)cc2)on1	0.517 µM (active)
CN(C)c1cccc(NS(=O)(=O)c2ccc(NC(=O)Cc3ccc(Cl)c(Cl)c3)cc2)c1	23.1 µM (active)

Compound	Potency
Cc1cc(N[S+](=O)([O-])c2ccc3cc(NC(=O)Cc4ccc(Cl)c(Cl)c4)ccc3c2)no1	6.51 µM (active)
Cc1cc(NS(=O)(=O)c2ccc(NC(=O)Cc3ccc(Cl)c(Cl)c3)cc2)no1	0.517 µM (active)
Cc1cc(NS(=O)(=O)c2ccc(NCCc3ccc(Cl)c(Cl)c3)cc2)no1	16.3 µM (active)
Cc1cc(NS(=O)(=O)c2ccc(N(C)C(=O)Cc3ccc(Cl)c(Cl)c3)cc2)no1	1.3 µM (active)
Cc1cc(NS(=O)(=O)c2ccc(NC(=O)Cc3ccc(C)c(F)c3)cc2)no1	8.19 µM (active)
Cc1cc(NS(=O)(=O)Cc2ccc(NC(=O)Cc3ccc(Cl)c(Cl)c3)cc2)no1	4.11 µM (active)
COc1ccc(CC(=O)Nc2ccc(S(=O)(=O)Nc3cc(C)on3)cc2)cc1OC	inactive
Cc1cc(NS(=O)(=O)c2ccc(NC(=O)Cc3ccc(Cl)c(F)c3)cc2)no1	1.03 µM (active)
Cc1cc(NS(=O)(=O)c2ccc(NC(=O)Cc3ccc(C)c(C)c3)cc2)no1	18.3 µM (active)
COc1ccc(CC(=O)Nc2ccc(S(=O)(=O)Nc3cc(C)on3)cc2)cc1C	inactive
O=C(Cc1ccc(Cl)c(Cl)c1)Nc1ccc(S(=O)(=O)Nc2ccon2)cc1	0.326 µM (active)
Cc1cc(NC(=O)c2ccc(NC(=O)Cc3ccc(Cl)c(Cl)c3)cc2)no1	inactive
Cc1cc(NS(=O)(=O)c2cccc(NC(=O)Cc3ccc(Cl)c(Cl)c3)c2)no1	18.3 µM (active)
Cc1cc(N[S+](=O)([O-])c2ccc(NC(=O)Cc3ccc(Cl)nc3)cc2)no1	18.3 µM (active)
Cc1cc(NS(=O)(=O)c2ccc(NC(=O)Cc3ccc(Cl)cc3Cl)cc2)no1	6.51 µM (active)
O=C(Cc1ccc(Cl)c(Cl)c1)Nc1ccc(S(=O)(=O)O)cc1	1.03 µM (active)
Cc1cc(NS(=O)(=O)c2ccc(NC(=O)Cc3ccc(Cl)c(C(F)(F)F)c3)cc2)no1	0.919 µM (active)
